We go through four compounds from PubChem BioAssay AID602291 (National Center for Advancing Translational Sciences (NCATS), 2012).

The structures appear in SMILES notation. Calls of active or inactive are those of the source.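 How the source made its calls: active means cells show a rise in impedance after compound treatment, with no numeric cutoff stated; inactive means no rise in impedance seen.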

Relaxin receptor 1 (Homo sapiens), sequence (Q9HBX9 whole entry, looked up): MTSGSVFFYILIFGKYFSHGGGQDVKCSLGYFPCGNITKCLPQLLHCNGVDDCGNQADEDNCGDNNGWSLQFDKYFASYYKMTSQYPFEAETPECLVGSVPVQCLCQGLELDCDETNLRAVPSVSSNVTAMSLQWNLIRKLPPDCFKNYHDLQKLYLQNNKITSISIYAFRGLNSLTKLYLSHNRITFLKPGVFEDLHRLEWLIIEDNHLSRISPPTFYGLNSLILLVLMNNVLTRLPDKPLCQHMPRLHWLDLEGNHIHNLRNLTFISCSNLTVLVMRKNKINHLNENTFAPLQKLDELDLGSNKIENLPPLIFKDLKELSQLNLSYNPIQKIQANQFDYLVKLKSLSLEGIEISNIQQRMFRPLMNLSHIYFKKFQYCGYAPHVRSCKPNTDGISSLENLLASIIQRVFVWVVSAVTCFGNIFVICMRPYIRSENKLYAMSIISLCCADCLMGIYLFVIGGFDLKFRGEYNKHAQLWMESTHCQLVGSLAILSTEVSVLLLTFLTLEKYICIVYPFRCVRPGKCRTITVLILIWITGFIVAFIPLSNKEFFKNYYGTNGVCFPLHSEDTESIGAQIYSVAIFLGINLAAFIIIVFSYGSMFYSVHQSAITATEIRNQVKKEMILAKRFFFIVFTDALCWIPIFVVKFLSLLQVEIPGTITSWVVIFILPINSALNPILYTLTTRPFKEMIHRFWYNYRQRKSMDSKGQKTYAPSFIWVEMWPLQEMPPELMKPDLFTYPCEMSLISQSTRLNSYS

The test has as its target Relaxin receptor 1 (Homo sapiens) (UniProt Q9HBX9). Put plainly: qHTS Assay for Agonists of the Relaxin Receptor RXFP1: Cell Impedance. The conditions noted are these: HEK293-RXFP1 cell impedance, xCELLigence, 500 nM time course; at 0.5 µM; active compounds read high. An excerpt: The relaxin hormone is involved in the variety of biological functions in normal tissues and diseases. The role of relaxin is well-established in female reproduction and parturition, mammary gland and endometrial development, maintenance of myometrial quiescence during pregnancy. Relaxin signaling through its G protein-coupled receptor (GPCR) RXFP1 results in ECM remodeling through regulation of collagen deposition, cell invasiveness, proliferation and overall tissue homeostasis. […] Recombinant human relaxin (rhRlx) is currently being tested in clinical trials as a protective agent in congestive heart failure, in treating severe preeclampsia, and as an anti-fibrotic agent in systemic sclerosis.
Upon relaxin binding RXFP1 activation leads to the activation of adenylate cyclase (AC) via Gs. cAMP will activate PKA, which phosphorylates many signaling proteins. Thus, detection of cAMP increase is an easy and reliable indication of relaxin receptor activation. To screen for agonists of the relaxin receptor, a HEK293T cell line stably transfected with RXFP1 was used. RXFP1 activation was assayed by changes in cAMP levels as detected with a time-resolved fluorescence energy transfer (TR-FRET) cAMP detection kit.
After the primary screen and rounds of SAR, a probe and analog were identified. It was previously shown that relaxin increases cell impedance in RXFP1 transfected cells. A cell line stably transfected with RXFP1 receptor HEK293-RXFP1 was used for cell impedance assay to confirm relaxin-like properties of the compounds.
NIH Chemical Genomics Center [NCGC]
NIH Molecular Libraries Probe Production Centers Network [MLPCN]
Assay Submitter (PI): Alexander Agoulnik
To equilibrate the plates, 100 microL of test media (DMEM, 1% FBS, 1x Pen/Strep) was added to each well of E Plate 16 (Roche Diagnostics, Indianapolis, IN) and the plate was incubated at room temperature for 30 minutes at which point baseline impedance was measures. Then 20,000 HEK293-RXFP1 cell or HEK293 cells (parental control cell line) were added per well in a volume of 100 microL test media and allowed to sediment at room temperature for 30 minutes. The plate was placed into xCELLigence RTCA DP Instrument in the CO2 incubator overnight to allow the cells to attach. Relaxin (10 ng/mL), vehicle, or compounds 500 nM were added to the wells and the cellular impedance was measured every 10-30 seconds for 1 hour.
A general note: Quantitative high-throughput screening tests each substance at several concentrations.
For `CCCCOc1ccccc1C(=O)Nc1ccccc1C(=O)Nc1cccc(S(=O)(=O)C(F)(F)F)c1`, the impedance increase (% of relaxin) was 39.5% (active).
The same measure for `CCOc1ccccc1C(=O)Nc1ccccc1C(=O)Nc1cccc(C(F)(F)F)c1`: 67% (active); for `CC(C)Oc1ccccc1C(=O)Nc1ccccc1C(=O)Nc1cccc(S(=O)(=O)C(F)(F)F)c1`: 46.7% (active).
Then `CCOc1ccccc1C(=O)Nc1ccccc1C(=O)Nc1cccc(S(=O)(=O)C(F)(F)F)c1`, with 31.2% (active).
